Most compounds without a hit are left out; they make up all but 4.6% or so of the library.
Cav3 T inh = blocks human Cav3.2 T-type calcium channel. O95180. Cav3.2-expressing cells, Fluo-4 calcium fluorescence FDSS; active compounds read low. B-score at 10 µM. hit rate 4% among 100,000;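 active = single-dose well whose peak fluorescence ratio is a statistical outlier from its plate by either plate-standardised score or position-corrected B-score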
NFkB transloc pot = enhances IL-1B driven NFkB nuclear translocation. activation, % at 2 µM. HUVEC IL-1B NFkB p65 nuclear translocation imaging. hit rate 0.3% among 94,000. AID 819;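 active = activation above 40%, about the mean plus 3 SD, also judged a hit on visual image review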;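 note: percent activation is computed from the nuclear over cytoplasmic p65 intensity ratio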
sEH inhibitor = soluble epoxide hydrolase (human) inhibition; P34913; recombinant human sEH enzymatic activity assay; inhibition, % at 2 µM; hit rate 0.34% among 91,000; AID 707; in the data active = inhibition above about 80%
IL1B cytotox = toxic to HUVEC cells under IL-1B stimulation; HUVEC cell count loss, Hoechst imaging, IL-1B stimulated; cell count reduction, % at 2 µM; hit rate 0.41% among 94,000; AID 845;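 active = cell count reduction more than 3 SD above the screen-wide mean, cut at about 70% in these data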
sEH activator = activators of human soluble epoxide hydrolase | P34913 | purified human sEH enzymatic activity, activator screen | activation, % at 2 µM | hit rate 0.04% among 91,000 | AID 717; in the data active = activation above about 37%
NFkB transloc inh = blocks IL-1B driven NFkB nuclear translocation in HUVEC cells. HUVEC IL-1B NFkB p65 nuclear translocation imaging. inhibition, % at 2 µM. hit rate 0.43% among 94,000;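 active = inhibition above about 30% together with a positive call from visual inspection of the well image, limit read from the data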;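 note: nuclear over cytoplasmic p65 intensity ratio measured by imaging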
Each line names hits and unclear results; the compound was inactive in the other large screens.

Cc1ccc(S(=O)(=O)N2CCN(C(=O)c3ccccc3)CC2)cc1	none
C=CCn1c(SCC(=O)Nc2ccccc2OC)nnc1-c1ccco1	none
CCOC(=O)c1sc2nc(C)n(CC(=O)NCC3CCCO3)c(=O)c2c1C (centres undefined)	none (no result: sEH inhibitor, sEH activator)
Cc1cccc(N(CC(=O)NC2CCCC2)C(=O)c2cc3cc4cccc(C)c4nc3s2)c1C	Cav3 T inh -3.3
O=C(Nc1cccc(-c2nnn(CC(=O)N3CCc4ccccc4C3)n2)c1)C1CCC1	Cav3 T inh -4.4
Cc1nc(SCC(=O)NCc2ccc3c(c2)OCO3)c(C#N)c2c1CCCC2	Cav3 T inh -4 (no result: sEH inhibitor, sEH activator)
Cc1ccc(C)c(N2CCN(C(=O)Cc3cn(C)c4ccccc34)CC2)c1	Cav3 T inh -5.4 (no result: NFkB transloc pot, IL1B cytotox, NFkB transloc inh)
O=C(CCc1nc(-c2ccccc2)no1)Nc1cc(C(F)(F)F)ccc1Cl	none (no result: NFkB transloc pot, sEH inhibitor, IL1B cytotox, sEH activator, NFkB transloc inh)
CC1CCC(NC(=O)CN2CCC(n3nnc4cc(F)ccc43)CC2)CC1 (centres undefined)	none (no result: NFkB transloc pot, sEH inhibitor, IL1B cytotox, sEH activator, NFkB transloc inh)
COC(=O)c1ccc2nc(C)c(C)nc2c1	none
CC(=O)Nc1cccc(NC(=O)c2cc(C)on2)c1	none
CCC(=O)n1nc(NCc2ccccc2OC)nc1NCc1ccccc1OC	Cav3 T inh -7.9
CCCOc1ccc(/C=N/NC(=O)C2CCCN2S(=O)(=O)c2ccc(Cl)cc2)cc1 (centres undefined)	none
COc1ccc(OC)c(NC(=O)C(CC(C)C)NC(=O)C2CCCCC2)c1 (centres undefined)	none (no result: NFkB transloc pot, sEH inhibitor, IL1B cytotox, sEH activator, NFkB transloc inh)
COc1ccc(-c2cc(C(F)F)n3ncc(C(=O)NCCCN4CCCC4=O)c3n2)cc1	none (no result: NFkB transloc pot, sEH inhibitor, IL1B cytotox, sEH activator, NFkB transloc inh)
CC(C)(C)CC(C)(C)NCC(O)COc1c(F)cc(Br)cc1F (centres undefined)	Cav3 T inh -5.7
COC(=O)CSc1nnc(-c2ccc(S(=O)(=O)NCc3cccs3)cc2)o1	NFkB transloc pot 45
Cc1ccc(C(=O)N/C(=C\c2sccc2C)C(=O)NCc2ccco2)cc1	none
CCOc1ccc2noc3c2c1C(=O)c1ccccc1-3	Cav3 T inh -5.71
O=C(Nc1nc2ccccc2s1)C1CC(=O)N(c2ccc(Cl)cc2)C1 (centres undefined)	Cav3 T inh -4.7
Cc1cc(C)n(-c2ncnc3sc(C)c(C)c23)n1	none
C=CCc1c(C)nc(SC)nc1Nc1ccccc1	Cav3 T inh -4
Cc1cccc(C(=O)NN2C(=O)C3C(c4ccccc4)C=CC(c4ccccc4)C3C2=O)c1 (centres undefined)	none (no result: NFkB transloc pot, IL1B cytotox, NFkB transloc inh)
Cc1ccc(-c2nn3c(C)nnc3s2)cc1NC(=O)C(C)C	NFkB transloc pot 42.2
COc1ccc(NC(=O)N2CCN(c3cccc(C(F)(F)F)c3)CC2)cc1	none
CN(C)S(=O)(=O)c1ccc(N2CCOCC2)c(C(=O)O)c1	none
Cc1cc(C)nc(NS(=O)(=O)c2ccc(NC(=O)CN3C(=O)c4ccccc4C3=O)cc2)n1	none (no result: Cav3 T inh)
C=CCc1ccc(O)c(-c2cc(CC=C)ccc2O)c1	Cav3 T inh -5 (no result: NFkB transloc pot, sEH inhibitor, IL1B cytotox, sEH activator, NFkB transloc inh)
CC(C)c1nc(N2CCOCC2)c(C#N)c2c1CCCC2	Cav3 T inh -5 (no result: sEH inhibitor, sEH activator)
COc1ccc(S(=O)(=O)C(C#N)c2nc3ccccc3nc2N2CCCCC2)cc1 (centres undefined)	Cav3 T inh -4.8 (no result: sEH inhibitor, sEH activator)
O=C(Cn1cccc1)N1CCc2ccccc21	none
COc1cc(/C=N/NC(=O)CSCc2ccc([N+](=O)[O-])cc2)cc(OC)c1OC	IL1B cytotox 89
N#CC1=C2SCC(O)(c3ccccc3)N2C(=O)CC1c1cccs1 (centres undefined)	none (no result: sEH inhibitor, sEH activator)
O=C1CSC(c2cn(-c3ccccc3)nc2-c2ccccc2)N1Cc1ccco1 (centres undefined)	Cav3 T inh -4.73
CC1Cc2ccccc2N1C(=O)Cn1c(=O)oc2cc(S(=O)(=O)NC3CCCC3)ccc21 (centres undefined)	Cav3 T inh -8.9
COc1ccc(NC(=O)C23CC4CC(C2)CC(n2cnc(Br)n2)(C4)C3)c(OC)c1	Cav3 T inh 3.4
CC(NC(=O)NC1CCCCC1)C(c1cccs1)N1CCN(Cc2ccccc2)CC1 (centres undefined)	none (no result: sEH inhibitor, sEH activator)
Cn1nc(C(F)(F)F)c(/C=N/OC(=O)c2ccccc2)c1SCc1ccc(Cl)cc1	none
O=C(O)CSc1nc2ccccc2[nH]1	none
O=C(CN(Cc1ccccc1)S(=O)(=O)c1ccccc1)N/N=C/c1ccc2c(c1)OCO2	Cav3 T inh -4.2
CN(C)c1nc(NCc2ccccc2)nc(SCC(=O)Nc2ccc(Cl)c(Cl)c2)n1	Cav3 T inh -4.1
